# The antibiotic and cytotoxicity screens of Wong et al. (2023)
# In all, about 39,000 compounds went through this assay and about 3,300 (8.5%) were called active. Many of the other results were omitted from the sample, so actives are more common in it than they were.
# Test system: HepG2
# Experiment: cytotoxicity call (relative viability < 0.9)
# Conditions: 10 µM
row,Compound,cytotoxicity call
1,CN(C)CCN1CCNCC1,inactive
2,Nc1ncnc2c1CCC2,inactive
3,C[C@H]1CCCCO[C@@H](CN(C)C(=O)c2ccccc2)[C@@H](C)CN([C@@H](C)CO)C(=O)c2cc(NC(=O)Nc3ccc(C(F)(F)F)cc3)ccc2O1,inactive
4,C[C@H]1CN([C@@H](C)CO)C(=O)c2cccc(NC(=O)Nc3ccc(F)cc3)c2O[C@H]1CN(C)Cc1ccc(C(F)(F)F)cc1,inactive
5,c1ncc(CC2CCNCC2)[nH]1,inactive
6,Cc1[nH]c(=O)[nH]c(=O)c1S(=O)(=O)N1CCN(c2ccccc2)CC1,inactive
7,C[C@@H]1CN([C@H](C)CO)C(=O)Cc2cc(NC(=O)C3CCCCC3)ccc2O[C@H]1CN(C)Cc1ccc(-c2ccccc2)cc1,inactive
8,C[C@H]1CCCCO[C@@H](CN(C)Cc2ccc(C(F)(F)F)cc2)[C@@H](C)CN([C@@H](C)CO)C(=O)c2cc(NC(=O)Nc3ccc(F)cc3)ccc2O1,active
9,O=C(OC[C@H]1O[C@@H](OC(=O)c2cc(O)c(O)c(O)c2)[C@H](O)[C@@H](OC(=O)c2cc(O)c(O)c(O)c2)[C@@H]1O)c1cc(O)c(O)c(O)c1,active
10,CC(C)NC(=O)Nc1ccc2c(c1)CC(=O)N([C@H](C)CO)C[C@@H](C)[C@H](CN(C)S(=O)(=O)c1ccccc1)O2,inactive
11,C[C@@H]1CN([C@@H](C)CO)C(=O)c2cc(C#CCN(C)C)cnc2O[C@H]1CN(C)S(=O)(=O)c1cn(C)cn1,inactive
12,C[C@@H]1CCCCO[C@H](CN(C)S(=O)(=O)c2ccc(F)cc2)[C@H](C)CN([C@@H](C)CO)C(=O)c2cc(NC(=O)c3ccccc3)ccc2O1,inactive
13,COc1ccc(CN(C)C[C@@H]2OCCCC[C@@H](C)Oc3ccc(NC(=O)Nc4ccc5c(c4)OCO5)cc3C(=O)N([C@@H](C)CO)C[C@H]2C)cc1,active
14,C[C@@H]1CCCCO[C@H](CN(C)C)[C@@H](C)CN([C@H](C)CO)C(=O)c2cc(NC(=O)Nc3ccc(C(F)(F)F)cc3)ccc2O1,inactive
15,Cc1noc(C)c1NC(=O)N(C)C[C@H]1Oc2ccc(NC(=O)c3ccncc3)cc2C(=O)N([C@H](C)CO)C[C@@H]1C,active
16,C=CCC[C@@H](Cc1ccc(F)cc1)C(=O)OC[C@H](Cc1c[nH]c2ccccc12)NC(=O)[C@@H](CC=C)CC(=O)N(CCO)Cc1ccccc1,inactive
17,COc1ccc(CN2C[C@@H](C)[C@H](OC)CN(C)C(=O)c3cc(NC(=O)c4nc5ccccc5s4)ccc3OC[C@@H]2C)cc1,active
18,C[C@@H]1CCCCO[C@H](CN(C)S(C)(=O)=O)[C@H](C)CN([C@@H](C)CO)C(=O)c2cc(NS(C)(=O)=O)ccc2O1,inactive
19,COc1c2ccoc2nc2c(OC)c(OCC(O)C(C)(C)O)ccc12 (stereo unspecified),active
20,O=C1O[C@@H](c2ccccc2)[C@@H](c2ccccc2)N2[C@@H](c3ccc(O)cc3)[C@]3(C(=O)Nc4ccc(C#CC5=CCCCC5)cc43)[C@@H](C(=O)O)[C@H]12,inactive
21,COc1ccc(S(=O)(=O)Nc2ccc3c(c2)C(=O)N([C@@H](C)CO)C[C@H](C)[C@H](CN(C)C(=O)Nc2cccc4ccccc24)OCCCC[C@@H](C)O3)cc1,inactive
22,COc1cnc(NS(=O)(=O)c2ccc(N)cc2)nc1,inactive
23,C[C@H](CO)N1C[C@H](C)[C@@H](CN(C)S(=O)(=O)c2ccc(F)cc2)OCCCC[C@H](C)Oc2ccc(NC(=O)Nc3ccc(C(F)(F)F)cc3)cc2C1=O,inactive

row,Compound,cytotoxicity call
1,Cc1ccc(S(=O)(=O)Nc2ccc3c(c2)C(=O)N([C@H](C)CO)C[C@H](C)[C@H](CN(C)C(=O)CCC(F)(F)F)OCCCC[C@@H](C)O3)cc1,inactive
2,C[C@H](CO)N1C[C@H](C)[C@H](CN(C)S(=O)(=O)c2ccc(Cl)cc2)Oc2ccc(NC(=O)Nc3ccc(C(F)(F)F)cc3)cc2C1=O,active
3,C[C@@H]1CCCCO[C@@H](CN(C)S(=O)(=O)c2cn(C)cn2)[C@@H](C)CN([C@H](C)CO)C(=O)c2cc(N(C)C)ccc2O1,inactive
4,COc1ccc(NC(=O)Nc2ccc3c(c2)C(=O)N([C@@H](C)CO)C[C@H](C)[C@@H](CN(C)C(=O)Nc2c(C)noc2C)OCCCC[C@H](C)O3)cc1,inactive
5,O=C(/C=C/c1ccccc1)C1CC1,inactive
6,C[C@H]1CCCCO[C@H](CN(C)S(=O)(=O)c2cn(C)cn2)[C@@H](C)CN([C@@H](C)CO)C(=O)c2cc(NC(=O)Nc3ccc(C(F)(F)F)cc3)ccc2O1,inactive
7,Cc1ccc(S(=O)(=O)N(C)C[C@@H]2Oc3ccc(N(C)C)cc3CC(=O)N([C@H](C)CO)C[C@@H]2C)cc1,active
8,Cc1noc(C)c1S(=O)(=O)Nc1ccc2c(c1)CC(=O)N([C@H](C)CO)C[C@H](C)[C@H](CN(C)S(=O)(=O)c1cn(C)cn1)O2,inactive
9,C[C@@H]1CCCCO[C@H](CN(C)C(=O)CCC(F)(F)F)[C@H](C)CN([C@H](C)CO)C(=O)c2cc(NS(=O)(=O)c3ccccc3)ccc2O1,inactive
10,NNC(=O)c1cccc(C(F)(F)F)n1,inactive
11,C[C@@H]1CN([C@H](C)CO)C(=O)c2cc(NS(=O)(=O)c3ccc(Cl)cc3)ccc2O[C@@H]1CN(C)Cc1ccc(C(F)(F)F)cc1,active
12,COCC(=O)N1[C@@H]2c3ccc(C4=CCCCC4)c(=O)n3C[C@@H]2[C@@H](CO)[C@@H]1C(=O)N1CCOCC1,inactive
13,C[C@@H]1CN([C@H](C)CO)C(=O)c2cc(NC(=O)NC3CCCCC3)ccc2O[C@@H]1CN(C)C(=O)Nc1cccc2ccccc12,inactive
14,C[C@H]1CN([C@@H](C)CO)C(=O)Cc2cc(NS(=O)(=O)c3ccc(Cl)cc3)ccc2O[C@H]1CN(C)C(=O)Nc1cccc2ccccc12,inactive
15,C[C@H]1CN([C@@H](C)CO)C(=O)Cc2cc(NC(=O)Nc3cccc4ccccc34)ccc2O[C@H]1CN(C)C(=O)Nc1ccc(F)cc1,inactive
16,COc1ccccc1CNC(=O)C[C@H]1C[C@H]2c3cc(NC(=O)Cc4ccncc4)ccc3O[C@H]2[C@H](CO)O1,inactive
17,COc1ccc(NC(=O)N(C)C[C@@H]2OCCCC[C@H](C)Oc3ccc(NS(=O)(=O)c4c(C)noc4C)cc3C(=O)N([C@@H](C)CO)C[C@@H]2C)cc1,inactive
18,C[C@H](CO)N1C[C@H](C)[C@H](CN(C)Cc2ccc(Cl)c(Cl)c2)Oc2ccc(NC(=O)Nc3ccccc3)cc2CC1=O,active
19,C[C@H]1CN([C@@H](C)CO)C(=O)Cc2cc(NC(=O)Cn3cnnn3)ccc2O[C@H]1CN(C)C(=O)Nc1ccc(C(F)(F)F)cc1,inactive
20,C[C@@H]1CN([C@@H](C)CO)C(=O)c2cccc(NC(=O)Nc3ccccc3)c2O[C@H]1CN(C)Cc1ccc(Oc2ccccc2)cc1,inactive
21,COc1ccc(cc1)CN1C[C@]2(CCN(CC2)C(=O)Nc2cccc(c2)F)c2c([nH]c3cc(ccc23)OC)[C@@H]1CO,inactive
22,COc1ccc(NC(=O)Nc2ccc3c(c2)C(=O)N([C@H](C)CO)C[C@@H](C)[C@H](CN(C)Cc2ccc4c(c2)OCO4)OCCCC[C@@H](C)O3)cc1,inactive
23,COc1ccc2c(c1)c(CC(=O)O)c(C)n2C(=O)c1ccc(Cl)cc1,inactive

row,Compound,cytotoxicity call
1,C[C@H](CO)N1C[C@H](C)[C@H](CN(C)Cc2ccc(Oc3ccccc3)cc2)Oc2ccc(NS(=O)(=O)c3ccc(F)cc3)cc2CC1=O,active
2,COc1ccc(NC(=O)Nc2ccc3c(c2)CC(=O)N([C@H](C)CO)C[C@@H](C)[C@@H](CN(C)Cc2ccc(Cl)c(Cl)c2)O3)cc1,inactive
3,CC1(C)CCC(c2ccc(Cl)cc2)=C(CN2CCN(c3ccc(C(=O)NS(=O)(=O)c4ccc(N[C@H](CCN5CCOCC5)CSc5ccccc5)c(S(=O)(=O)C(F)(F)F)c4)cc3)CC2)C1,active
4,C[C@@H]1CN([C@H](C)CO)C(=O)CCCn2nncc2CO[C@@H]1CN(C)C(=O)Nc1ccc(N2CCN(C)CC2)cc1,inactive
5,O=C(CCCCCCC(=O)Nc1ccc([C@H]2C[C@H](c3ccccc3)O[C@H](c3ccccc3)O2)cc1)NO,inactive
6,C[C@@H]1CCCCO[C@@H](CN(C)Cc2ccc3c(c2)OCO3)[C@@H](C)CN([C@H](C)CO)C(=O)c2cc(NC(=O)c3ccccc3)ccc2O1,inactive
7,O=C1NC(=O)[C@H]2CC[C@H]2N1,inactive
8,Cc1noc(C)c1S(=O)(=O)Nc1ccc2c(c1)C(=O)N([C@@H](C)CO)C[C@H](C)[C@@H](CN(C)S(=O)(=O)c1cn(C)cn1)OCCCC[C@H](C)O2,inactive
9,CCCNC(=O)N1C[C@@H](C)[C@@H](OC)CN(C)C(=O)c2cc(NS(=O)(=O)CC(F)(F)F)ccc2OC[C@H]1C,inactive
10,C[C@@H]1CCCCO[C@H](CN(C)C(=O)Nc2cccc3ccccc23)[C@@H](C)CN([C@H](C)CO)C(=O)c2cc(NC(=O)c3ccccc3)ccc2O1,inactive
11,C[C@H]1CN([C@@H](C)CO)C(=O)Cc2cc(NS(=O)(=O)c3cn(C)cn3)ccc2O[C@@H]1CN(C)CC1CCCCC1,inactive
12,COc1ccc(NC(=O)Nc2ccc3c(c2)C(=O)N([C@H](C)CO)C[C@@H](C)[C@H](CN(C)C(=O)C2CCCCC2)OCCCC[C@@H](C)O3)cc1,active
13,C[C@@H]1CN([C@@H](C)CO)S(=O)(=O)c2ccc(C#Cc3ccccc3F)cc2O[C@@H]1CN(C)C(=O)Cc1cccnc1,active
14,C[C@@H]1CN([C@H](C)CO)C(=O)c2cc(NC(=O)c3ccncc3)ccc2O[C@@H](C)CCCCO[C@H]1CN(C)S(=O)(=O)c1ccc(Cl)cc1,active
15,COc1ccc(S(=O)(=O)N(C)C[C@@H]2Oc3ccc(NC(=O)Cn4cnnn4)cc3C(=O)N([C@H](C)CO)C[C@@H]2C)cc1,inactive
16,NC[C@@H]1CC(=O)N(c2ccccc2)C1,active
17,C[C@@H]1CN([C@H](C)CO)C(=O)c2cccc(NC(=O)c3nc4ccccc4s3)c2O[C@H]1CN(C)C(=O)Nc1ccc(C(F)(F)F)cc1,inactive
18,C[C@H](CO)N1C[C@H](C)[C@@H](CN(C)CC2CCCCC2)Oc2ccc(NS(=O)(=O)c3cn(C)cn3)cc2C1=O,inactive
19,Cc1ccc(S[C@]2(C(=O)NCCCN(C)C)CC(=O)N(Cc3cc(C(F)(F)F)cc(C(F)(F)F)c3)[C@@H]2c2ccc(CO)cc2)cc1,inactive
20,COc1ccccc1NC(=O)N(C)C[C@H]1OCc2ccccc2-c2c(n(C)c3ccccc23)C(=O)N([C@H](C)CO)C[C@@H]1C,inactive
21,O=C1CSCCN1,inactive
